Among all 350,000 compounds or so, about 5,500 (1.6%) were called active. The sample holds actives, similar compounds and a random draw of the others, so the mix is not that of the screen.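 How the source made its calls: active means significant combined selectivity score with lowered wild-type GFP, culture density cut under 30%, mutant RFP and density less affected; inactive means any of these conditions unmet.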
assay: reduced GFP signal of wild-type E. coli, primary screen, bacterial rRNA inhibitor project, GFP/RFP fluorescence, OD600, single point (AID 720706); conditions: E. coli WT GFP vs humanized-ribosome RFP mutants, 24 h; GFP signal change (wild-type ribosome): stronger effect = lower value, DMSO median 0, no signal -100; OD600 change: measured here: OD600 growth, DMSO median 0, no signal -100; RFP signal change: measured here: RFP humanized mutant strains, DMSO median 0, no signal -100, concentration not given here

Row | Structure (SMILES) | GFP signal change (wild-type ribosome) | OD600 change [%] | RFP signal change [%]
1 | CC(C)NC(=O)N(C)C[C@H]1Oc2ccc(N)cc2C(=O)N(C)C[C@@H]1C | 0.734% (inactive) | 6.88 | -0.42
2 | Cc1ccc(CSc2nsc(C)c2C#N)cc1 | -24.5% (active) | -7.04 | -1.18
3 | NNC(=O)c1cnn(-c2ccccc2)c1C(F)(F)F | 5.13% (inactive) | 9.29 | -0.665
4 | CCC(=O)N1CC2(CN(Cc3cccnc3)C2)c2c(n(C)c3cc(OC)ccc23)[C@@H]1CO | 1.02% (inactive) | -2.19 | -2.12
5 | CC(=O)N1N=C(c2ccncc2)OC1(Cc1ccccc1)Cc1ccccc1 | -37.5% (active) | -22 | -2.93
6 | CO[C@H]1CN(C)C(=O)c2ccc(NC(C)=O)cc2OC[C@@H](C)N(C(=O)CN(C)C)C[C@@H]1C | -1.24% (inactive) | 6.54 | -4.25
7 | Cc1cccc(C)c1NC(=O)CNC(=O)Cc1ccc(Br)cc1 | 8.56% (inactive) | 16.5 | -1.39
8 | C[C@@H]1CN([C@@H](C)CO)S(=O)(=O)c2ccc(-c3ccncc3)cc2O[C@@H]1CN(C)C(=O)C1CCC1 | -1.91% (inactive) | 0.625 | -1.44
9 | Cc1nn(-c2ccccc2)c(Cl)c1/C=C/C(=O)c1ccc(O)cc1 | -25.9% (active) | -19.6 | -0.656
10 | CN(/N=C/c1ccccc1)C(=S)c1ccccc1 | -28.9% (active) | -13.5 | -2.92
11 | N#Cc1cccc(C(=O)NCC2CCN(C(=O)C(=O)c3cc4ccccc4o3)CC2)c1 | -2.59% (inactive) | -1.64 | -0.945
12 | COc1ccc2c3c([nH]c2c1)[C@@H](CO)N(Cc1ccc2c(c1)OCO2)CC31CN(C(=O)Nc2c(C)noc2C)C1 | 0.081% (inactive) | 0.39 | 1.36
13 | CS(=O)(=O)Nc1ccc2c(c1)[C@@H]1C[C@H](CC(=O)NCc3ccccn3)O[C@@H](CO)[C@@H]1O2 | 2.36% (inactive) | -0.375 | 1.41
14 | CCN(CC)S(=O)(=O)c1ccc(N2CCCC2)c(NC(=O)c2ccc([N+](=O)[O-])o2)c1 | -27.2% (active) | 5.04 | 9.95
15 | Cn1c(=O)n(C)c2cc(NS(=O)(=O)c3ccc(F)cc3)ccc21 | 0.225% (inactive) | 0.76 | -4.92
16 | CN1C(=O)c2cc(NC(=O)NC3CCCC3)ccc2OC[C@@H]2O[C@@H](CC(=O)O)CC[C@H]21 | 3.92% (inactive) | 5.14 | -1.81

Row | Structure (SMILES) | GFP signal change (wild-type ribosome) | OD600 change [%] | RFP signal change [%]
17 | CC(C)(C)C(=O)OCc1nc(-c2ccc(O)c(O)c2)cs1 | -25.8% (active) | -12.7 | -1.12
18 | COc1ccc(OC)c(-c2csc(NC(=O)COC(=O)C3CC3)n2)c1 | -18% (active) | -4.55 | 5.3
19 | CO[C@@H]1CN(C)C(=O)c2cc(NS(=O)(=O)c3ccccc3)ccc2OC[C@@H](C)N(C(=O)NC(C)C)C[C@@H]1C | 1.8% (inactive) | -5.96 | -2.55
20 | COc1ccc(CCNc2ncnc3c2nnn3Cc2ccccc2)cc1 | 4.94% (inactive) | 7.23 | -1.23
21 | COc1ccc(C(=O)CC(=O)c2ccc(C)cc2)c(O)c1 | -49% (inactive) | -75.2 | -24.9
22 | CO[C@@H]1CN(C)C(=O)c2ccc(NC(=O)Nc3cc(F)ccc3F)cc2OC[C@@H](C)N(C)C[C@@H]1C | -5.36% (inactive) | -19.5 | 0.48
23 | C[C@@H]1CN([C@H](C)CO)C(=O)c2cc(NC(=O)CCN3CCOCC3)ccc2O[C@H]1CN(C)Cc1ccc(Oc2ccccc2)cc1 | -0.524% (inactive) | 2.21 | -0.41
24 | CCc1noc(C)c1C(=O)OCC(=O)c1ccc(NC(=O)CC(C)C)cc1 | -6.83% (inactive) | -38.8 | 4.13
25 | COc1ccc(NS(=O)(=O)c2ccc(Oc3c(C#N)cccc3C#N)cc2)cc1 | -33% (active) | -6.7 | -3.93
26 | COc1ccc(CNS(=O)(=O)c2ccc(-c3cnc(C4CC4)o3)cc2)cc1 | -6.21% (inactive) | -8.89 | -0.493
27 | S=C(NCC1CCCO1)N1CCN(c2ccc(Cl)c(Cl)c2)CC1 (stereo unspecified) | -56.8% (inactive) | -79.1 | -18.4
28 | CCOC(=O)C(C)n1nc(-c2ccccc2)c2ccccc2c1=O (stereo unspecified) | 2% (inactive) | 4.27 | -0.337
29 | O=C(NC1CCCC1)[C@@H]1[C@@H](CO)[C@@H]2Cn3c(ccc(-c4ccc(F)cc4)c3=O)[C@H]1N2Cc1cocn1 | -0.879% (inactive) | 4.54 | -1.31
30 | CNC[C@H]1Oc2ncccc2C(=O)N(C)C[C@@H]1C | 2.83% (inactive) | 2.62 | -0.315
31 | CCc1nnc(NC(=O)C2CCN(C(=O)c3ccccc3C)CC2)s1 | 6.89% (inactive) | 6.36 | 0.577
32 | CCCC#Cc1cnc2c(c1)C(=O)N([C@H](C)CO)C[C@@H](C)[C@@H](CN(C)C(=O)Nc1ccccc1OC)O2 | 4.88% (inactive) | 7.2 | -1.58
